Source: PubChem BioAssay (NCI)
This is part of a sample that, as a whole, favours compounds with a hit. Of some 79,000 tested, about 15% had one in any assay. A number with no mark means an inactive call. Calls of active or inactive are those of the source. No stated cut-off is given here; in the data, active means growth inhibition above about 70%; inactive means the rest.

What was measured:
[1] = NCI Yeast Anticancer Drug Screen. Data for the rad50 strain (AID 155);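 further: 0% = growth of vehicle-only cultures of the same strain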; conditions: S. cerevisiae rad50 strain growth inhibition, hits give high values
Procedure, shortened: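 A DNA repair-deficient yeast mutant serves as the test organism; compound-induced growth inhibition is calculated against vehicle-treated cells.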

[2] = NCI Yeast Anticancer Drug Screen. Data for the mec2-1 strain (AID 157); conditions: S. cerevisiae mec2-1 strain, hits give high values
Procedure, shortened: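 Each compound was tested on mec2-1 yeast, a strain altered in DNA damage repair or cell cycle control. Growth inhibition is reported relative to vehicle.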

[3] = NCI Yeast Anticancer Drug Screen. Data for the sgs1 mgt1 strain (AID 161);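 further: 0% = growth of cultures given vehicle only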; conditions: S. cerevisiae sgs1 mgt1 strain, hits give high values
Procedure, shortened: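 Test agents were incubated with a DNA-repair-mutant yeast strain. Growth was then read and compared against vehicle-treated controls.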

[4] = NCI Yeast Anticancer Drug Screen. Data for the cln2 rad14 strain (AID 165);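 further: 0% = growth equal to vehicle treated cultures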; conditions: S. cerevisiae cln2 rad14 strain, hits give high values
Procedure, shortened: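 Test compounds were added to cln2 rad14 yeast cultures; inhibition of growth was then determined by comparison with vehicle treatment.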

[5] = NCI Yeast Anticancer Drug Screen. Data for the bub3 strain (AID 167); conditions: S. cerevisiae bub3 mutant strain, hits give high values
Procedure, shortened: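 Inhibition values come from growth of compound-treated mutant yeast normalised to vehicle-treated controls.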

[6] = NCI Yeast Anticancer Drug Screen. Data for the mlh1 rad18 strain (AID 175); conditions: S. cerevisiae mlh1 rad18 strain growth inhibition, hits give high values
Procedure, shortened: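 Inhibition values reflect reduced growth of mutant yeast versus vehicle-treated controls following compound exposure; the mutations affect DNA damage repair.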

[7] = at 5.0 µM (retest, dose inferred, filed as 0.5)
[8] = at 50.0 µM (retest, dose inferred, filed as 5.0)

Row | Structure (SMILES) | growth inhibition [1, 7] [%] | growth inhibition [1, 8] | growth inhibition ([1]; at 50.0 µM) | growth inhibition [2, 7] [%] | growth inhibition [2, 8] | growth inhibition ([2]; at 50.0 µM) | growth inhibition [3, 7] [%] | growth inhibition [3, 8] | growth inhibition ([3]; at 50.0 µM) | growth inhibition [4, 7] [%] | growth inhibition [4, 8] | growth inhibition ([4]; at 50.0 µM) | growth inhibition [5, 7] | growth inhibition [5, 8] | growth inhibition ([5]; at 50.0 µM) | growth inhibition [6, 7] [%] | growth inhibition [6, 8] | growth inhibition ([6]; at 50.0 µM)
1 | Cc1n(CC(C)C)c2c([n+]1CC(=O)c1ccc([N+](=O)[O-])cc1)C(=O)c1ccccc1C2=O | 56 | 92% (active) | 88.2% (active) | 25 | 98% (active) | 90.7% (active) | 44 | 98% (active) | 91.3% (active) | 66 | 98% (active) | 89.8% (active) | 84% (active) | 98% (active) | 89.9% (active) | 47 | 96% (active) | 90.2% (active)
2 | O=C1C(=O)N(c2ccc(Cl)c(Cl)c2)C(=O)C(=O)C1c1nc2ccccc2o1 | 21 | 98% (active) | 97.2% (active) | 17 | 98% (active) | 92.8% (active) | 27 | 95% (active) | 97.2% (active) | 22 | 90% (active) | 94.8% (active) | 3% | 96% (active) | 83.1% (active) | 14 | 95% (active) | 96.7% (active)
3 | NC(=S)NNC(=O)c1cccnc1 | 4 | 78% (active) | -5.1% | 1 | 39% | -5.95% | 2 | 46% | 45.6% | 5 | 75% (active) | -31.4% | 2% | 82% (active) | 0.15% | -1 | 68% | 50.8%
4 | COC1=C(NC(C)=O)C(=O)c2nc(-c3nc(C(=O)O)c(C)c(-c4ccc(OC)c(OC)c4O)c3N)ccc2C1=O | 59 | 93% (active) | 78.4% (active) | 28 | 79% (active) | 69.7% | 43 | 92% (active) | 68.7% | 38 | 90% (active) | 57.1% | 15% | 70% (active) | 55.8% | 48 | 89% (active) | 87% (active)
5 | CCC1(CC)COC(C)(C(=O)O)OC1 | -155 | -176% | 56.9% | -50 | -62% | 11.1% | -68 | -69% | -2.95% | -51 | -77% | -41.4% | -65% | -71% | 6.2% | -127 | -168% | -6.2%
6 | CCCN1CN(C(C(=O)N[C@@H]2C(=O)N3C(C(=O)O)=C(C)CSC23)c2ccccc2)CSC1=S (some centres not stated) | -19 | 11% | 33.7% | -11 | 1% | -32.4% | -21 | -10% | -3.25% | -37 | -14% | 44% | -10% | -1% | -38.4% | -13 | -12% | 1.5%
7 | O=[N+]([O-])c1c(O)cccc1O | 45 | 98% (active) | 99% (active) | 17 | 99% (active) | 99.2% (active) | 29 | 99% (active) | 99.2% (active) | 24 | 99% (active) | 98% (active) | 14% | 99% (active) | 98.9% (active) | 36 | 99% (active) | 98.5% (active)
8 | CCC[n+]1ccc(/C=N\NC(N)=S)c2ccccc21 | 22 | 38% | 38.2% | 19 | 36% | -16.4% | 21 | 38% | 6.2% | 9 | 34% | 5.25% | 15% | 42% | -6.7% | 17 | 33% | -41.6%
9 | O=C(c1ccccc1)C(Cl)c1ccccc1 (configuration not stated) | 9 | 99% (active) | 91.6% (active) | -12 | 99% (active) | 95.2% (active) | 1 | 97% (active) | 97.5% (active) | 0 | 41% | 44% | 51% | 99% (active) | 94% (active) | 0 | 99% (active) | 95.2% (active)
